# CHT block: inhibitors of human choline transporter CHT; High affinity choline transporter 1 (Homo sapiens), Q9GZV3; CHT-expressing cells, membrane potential dye, choline response; stronger effect = lower value; B-score at 10 µM; actives 0.86% (n = 310,000); AID 488975, 2010;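 active = B-score over 3 SD under the library average, and starting fluorescence ratio not unusually high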;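 also: choline stimulus applied at its EC90 after an EC20 pre-addition; B-score computed on integrated fluorescence ratio after choline addition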
# Target sequence (Q9GZV3 whole entry, looked up): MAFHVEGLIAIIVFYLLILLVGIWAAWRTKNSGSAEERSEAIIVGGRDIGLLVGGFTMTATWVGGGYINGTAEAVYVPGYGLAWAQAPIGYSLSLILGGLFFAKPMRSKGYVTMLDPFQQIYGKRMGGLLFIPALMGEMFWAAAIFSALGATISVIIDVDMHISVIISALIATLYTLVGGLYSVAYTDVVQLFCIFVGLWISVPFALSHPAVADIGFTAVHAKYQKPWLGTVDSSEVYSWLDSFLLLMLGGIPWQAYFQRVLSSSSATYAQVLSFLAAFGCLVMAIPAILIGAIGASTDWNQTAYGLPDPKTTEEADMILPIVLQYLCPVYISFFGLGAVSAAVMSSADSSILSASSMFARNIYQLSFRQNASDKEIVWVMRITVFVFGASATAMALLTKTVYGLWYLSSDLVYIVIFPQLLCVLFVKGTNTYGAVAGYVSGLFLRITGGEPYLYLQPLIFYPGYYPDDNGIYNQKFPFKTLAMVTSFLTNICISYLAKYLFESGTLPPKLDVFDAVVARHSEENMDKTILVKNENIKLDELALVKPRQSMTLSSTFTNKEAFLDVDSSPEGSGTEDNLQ
# TMEM16A act: TMEM16A chloride channel activators or potentiators, primary screen, cell-based, HTS; HEK293 TMEM16A/YFP-H148Q/I152L, iodide quench fluorescence; stronger effect = lower value; actives 0.3% (n = 340,000); Anoctamin-1 (Mus musculus), Q8BHY3; B-score at 10 µM; AID 623877, 2012;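 active = fluorescence-ratio B-score plate-corrected deviation score at least 3 library SD below zero, with starting fluorescence score within 5 deviations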;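 also: channel opened by trigger with iodide after compound preincubation; score built on the fluorescence ratio of max minus min over baseline; more negative score means more quench and so TMEM16A activation or potentiation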
# ANO1 block: TMEM16A chloride channel inhibitors, primary screen, cell-based, HTS; Anoctamin-1 (Mus musculus), Q8BHY3; HEK293 TMEM16A/YFP iodide influx fluorescence, ionomycin; normalized B-score (activity score, 25-100; higher = stronger inhibition) at 10 µM; actives 1.2% (n = 310,000); AID 588511, 2011;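 active = ratio plate-corrected score three or more library SD toward inhibition, starting fluorescence score within five deviations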;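 also: score derived from kinetic fluorescence span divided by baseline fluorescence per well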
# CHT PAM: CHT positive allosteric modulators, primary screen, cell-based, membrane potential dye, choline EC20. CHT-expressing cells; stronger effect = higher value; LV-AA mutant CHT in HEK293 cells. B-score at 10 µM. actives 0.49% (n = 310,000). AID 488977, 2010;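 active = initial fluorescence not abnormally high and integrated response B-score, plate-corrected, over 3 SD above library mean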
# IDE cell activ: human IDE activators in live cells, primary screen, fluorescence polarization, HEK cells, FAbeta-B substrate; FAbeta-B cleavage; 0% vehicle, 100% cell-free pure enzyme wells; activation, % at 5.96 µM; actives 0.073% (n = 340,000);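 active = activation above the mean of all tested compounds plus 3 SD, set per screening campaign, cut at about 17% in these data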
# IDE cell inh: human IDE inhibitors in live cells, primary screen, fluorescence polarization, HEK cells, FAbetaB substrate | AID 434962, 2010 | Insulin-degrading enzyme (Homo sapiens), P14735 | inhibition, % at 5.59 µM | FAbetaB cleavage | actives 0.41% (n = 320,000);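 active = percent inhibition above the average of all tested compounds plus 3 SD, set per screening campaign, cut at about 16% in these data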;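 also: IDE supplied by intact live HEK cells; FP after avidin binding of uncleaved biotin substrate so inhibition keeps polarization high; 0% = DMSO wells and 100% = 60 µM reference IDE inhibitor Ii1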
# CHT activ conf: CHT activators, confirmation, cell-based, membrane potential dye, duplicate; shares compounds with CHT PAM; CHT-expressing cells, membrane potential dye fluorescence (FDSS); % of choline EC20–EC90 response window; HEK293 expressing CHT LV-AA mutant; choline added at its EC20; activation, % at 10 µM; actives 91% (n = 2,500);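 active = primary screen active, with duplicate mean activation above negative control mean plus 3 SD, cut at about 11% in these data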
# HEK293 MP dye: membrane potential response in parental HEK293 cells, counter-screen for CHT activator project, cell-based, membrane potential dye; actives 62% (n = 2,500); shares compounds with CHT PAM; membrane potential dye fluorescence (FDSS); measured after EC20 choline addition; ratio readout change at 10 µM, hits read low;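 active = duplicate-averaged ratio beyond 3 SD from buffer wells, up or down, though filed actives are nearly all decreases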
# Numbers without * were called inactive; i = inactive; . = no result shown. Hits are enriched below; roughly 2.7% of the tested compounds scored in any of these assays.
SMILES,CHT block,TMEM16A act,ANO1 block,CHT PAM,IDE cell activ,IDE cell inh,CHT activ conf,HEK293 MP dye
O=c1c(Cc2ccc(Cl)cc2Cl)c(O)ccn1Cc1ccncc1,i,i,i,i,0,11,.,.
C(=NN1CCCCCC1)c1ccc2c(c1)OCO2,.,i,.,.,5,.,.,.
CCn1c(C)c(C(=O)c2ccccc2)c(C#N)c1C(=O)O,i,i,i,i,1,6,.,.
COc1ccc(/C=C/C(=O)NCCCc2ccccc2)cc1,i,i,i,6.6*,1,-3,38*,i
Cc1cccc(-c2cc3nc(C)c(C)c(NCCCn4ccnc4)n3n2)c1,i,i,i,i,4,3,.,.
Cn1c(=O)c2c(nc(N3CCOCC3)n2CCCNC2=NCCCCC2)n(C)c1=O,i,i,i,8.4*,0,4,60*,-63*
Cc1ccnc(NC(=O)C(C)N2C(=O)c3ccccc3S2(=O)=O)c1 (centres undefined),i,i,i,10*,-1,2,6,i
Cc1cc(C)n2nc(C(=O)OCC(=O)N(Cc3ccccc3)C(C)C)nc2n1,.,i,.,.,6,.,.,.
CCOC(=O)C1(CCOc2ccccc2)CCN(Cc2ccc(-n3cccn3)cc2)CC1,i,i,25*,6.3*,4,1,27*,i
CN(Cc1cccc(Cl)c1)C(=O)C1CCC(=O)N(C2CC2)C1 (centres undefined),i,i,i,i,-7,5,.,.
Cc1cc(=O)n2c3ccccc3n(CC(O)CN3CCC(C)CC3)c2c1C#N (centres undefined),.,i,.,.,6,.,.,.
Cc1ccc(S(=O)(=O)NNC(=O)Nc2ccc(Cl)cc2)cc1,i,i,i,i,-10,7,.,.
CCOc1cc(CNCCSc2nnnn2C)cc(Br)c1OCc1ccccc1,i,i,i,7*,4,2,15*,i
CCCn1cnc2cc(NCc3cccs3)ccc21,i,i,i,i,3,0,.,.
Cc1cccn2c(=O)c(/C=C(\C#N)C(=O)NC3CCS(=O)(=O)C3)c(Oc3ccccc3Cl)nc12 (centres undefined),i,i,i,i,2,2,8,-47*
Cc1cccc(NC(=O)COC(=O)C2COc3ccccc3O2)c1C (centres undefined),.,i,.,.,6,1,.,.
C(=N\Nc1ccccn1)/c1cccnc1,i,i,i,i,-3,-3,59*,-54*
COc1ccc(N2C(=O)CC(C)(C)CC2=O)cc1OC,i,i,i,i,1,3,.,.
COc1ccc(-n2c(-c3ccc(Br)cc3)c[n+]3c2CCc2ccccc2-3)cc1,i,i,i,i,0,-5,91*,-29*
COc1ccc(/C=C/C(=O)NCCCN2CCCC2)cc1,i,i,i,i,-3,-3,.,.
COc1c(O)c(=O)n2c3ccccc3c3ccnc1c32,i,i,i,i,-22,13,41*,i
CC(C)C(C)NC(=O)COn1nnc2ccc(S(=O)(=O)N3CCOCC3)cc21 (centres undefined),.,i,.,.,2,4,.,.
CC(C)n1nnnc1C(c1ccc(F)cc1)N1CCN(C2CCCC2)CC1 (centres undefined),.,i,.,.,3,.,.,.
COc1ccccc1N1CCN(C(=O)C(=O)c2cn(CC(=O)N3CCOCC3)c3ccccc23)CC1,i,i,i,i,5,0,.,.
Cc1cc(N2CCOCC2)c2c(N)c(Br)cc(C)c2n1,i,i,i,9.8*,2,8,45*,-66*
SMILES,CHT block,TMEM16A act,ANO1 block,CHT PAM,IDE cell activ,IDE cell inh,CHT activ conf,HEK293 MP dye
Cn1c(COc2cccc3ccccc23)nnc1SCC(=O)OC1CCCCC1,i,i,i,i,3,-5,.,.
COc1ccc(/C=C2/CCc3ccccc3C2=O)cc1OC,i,i,i,i,2,-5,.,.
Cc1cc(NCCCn2ccnc2)n2nc(-c3ccc(Cl)cc3)cc2n1,i,i,i,8.9*,-5,4,38*,-80*
O=C(NCCCn1ccnc1)c1cc(-c2ccncc2)nc2ccccc12,i,i,i,6.3*,6,5,60*,-59*
COc1cccc(C(=O)Nc2ccc3nc(N4CCOCC4)cc(C)c3c2)c1,i,i,i,6.8*,-4,6,42*,-43*
CCCCC1CCC(C(=O)NC2CCS(=O)(=O)C2)CC1 (centres undefined),i,i,i,i,2,4,10*,i
CCOCCCn1c(=S)[nH]c2cc(C(=O)N3CCN(C)CC3)ccc2c1=O,i,i,i,i,6,7,.,.
CC(C)C(=O)N1CCC2(CC1)Oc1ccc(Cl)cc1C(=O)C21CC(c2ccccc2)=NO1 (centres undefined),i,i,i,i,0,1,6,i
Cc1nc2ccc(NC(=O)c3ccc(=O)[nH]c3)cc2s1,i,i,i,i,0,-2,33*,-39*
CCOc1ccc(/C=C2\SC(=S)N(N3C(=O)C4CC4C3=O)C2=O)cc1 (centres undefined),i,i,i,i,-4,4,.,.
COc1ccc(-n2cc(-c3ccccc3)[n+]3c2CCCCC3)cc1,i,i,i,6.5*,6,1,55*,i
CCOc1ccc(C(=O)Nc2cc(C)on2)cc1OCC,i,i,i,i,4,-4,46*,-35*

# Screening data (PubChem BioAssay)
